Source: PubChem BioAssay
The list is not random: actives were taken first. Their share in the collection is about 9.2%.
KDM4E inh = qHTS Assay for Inhibitors of Human Jumonji Domain Containing 2E (JMJD2E); Lysine-specific demethylase 4E (Homo sapiens), B2RXH2; JMJD2E catalytic domain, FDH-coupled NADH fluorescence (FDH is formaldehyde dehydrogenase); Potency, µM (highest dose often 57.1 µM), inactives show top-dose activity change, negative = inhibition, hits mostly inhibitors; 230,000 compounds, 1.6% hits; AID 2147, 2009;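 also: 0% = wells with enzyme and -100% = buffer wells without enzyme; nearly all actives have a fitted effect of over 50% in size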
ALDH1A1 block = qHTS Assay for Inhibitors of Aldehyde Dehydrogenase 1 (ALDH1A1). Aldehyde dehydrogenase 1A1 (Homo sapiens), P00352. Purified ALDH1A1, NADH fluorescence, propionaldehyde substrate. Potency, µM (top dose mostly 75.3 µM), without a hit: at the highest dose activity, negative = inhibition, actives largely listed as inhibitors. 220,000 compounds, 7.3% hits;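 also: plate controls were no enzyme wells and a reference inhibitor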
Target sequence (P00352 whole entry, looked up): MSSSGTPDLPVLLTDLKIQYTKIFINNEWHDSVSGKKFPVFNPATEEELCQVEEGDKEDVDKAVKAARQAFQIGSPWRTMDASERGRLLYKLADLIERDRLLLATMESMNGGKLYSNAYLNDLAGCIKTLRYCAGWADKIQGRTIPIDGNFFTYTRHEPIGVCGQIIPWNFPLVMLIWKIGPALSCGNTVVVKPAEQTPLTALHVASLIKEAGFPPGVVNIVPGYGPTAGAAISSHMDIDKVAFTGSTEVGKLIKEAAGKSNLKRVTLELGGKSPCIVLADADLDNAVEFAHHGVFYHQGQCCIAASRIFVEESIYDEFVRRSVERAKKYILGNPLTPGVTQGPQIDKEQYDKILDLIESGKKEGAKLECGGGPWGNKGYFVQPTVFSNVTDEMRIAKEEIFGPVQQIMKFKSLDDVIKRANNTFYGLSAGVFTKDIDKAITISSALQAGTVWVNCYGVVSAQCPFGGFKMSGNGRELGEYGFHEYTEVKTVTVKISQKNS
HPGD inh = qHTS Assay for Inhibitors of HPGD (15-Hydroxyprostaglandin Dehydrogenase) | Potency, µM, for the others: at the top dose activity change, negative = inhibition, usual class: inhibitors | 15-hydroxyprostaglandin dehydrogenase [NAD(+)] (Homo sapiens), P15428 | 150,000 compounds, 4.3% hits | purified HPGD, NADH fluorescence kinetic, PGE2 substrate; also: % is scaled to controls: 0 for no effect and ±100 for the full control effect
Target sequence (P15428 whole entry, looked up): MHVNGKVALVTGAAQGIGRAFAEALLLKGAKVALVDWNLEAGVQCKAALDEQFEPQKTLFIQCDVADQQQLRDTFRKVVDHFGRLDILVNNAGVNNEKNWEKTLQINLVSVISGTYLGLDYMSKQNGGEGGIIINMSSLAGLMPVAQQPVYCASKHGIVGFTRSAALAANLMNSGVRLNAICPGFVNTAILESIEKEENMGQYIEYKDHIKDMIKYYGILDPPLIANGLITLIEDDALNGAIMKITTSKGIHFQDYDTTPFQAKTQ
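20 nM HPGD preincubated 15 min at room temperature with compound in 50 mM Tris-HCl pH 8, 0.01% Tween 20. Started with 1 mM NAD+ and 30 uM prostaglandin E2; NADH fluorescence (360/450 nm) read 5 times over 30-s intervals, last minus first.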
HttQ103 aggreg = qHTS Multiplex Assay to Identify Dual Action Probes in a Cell Model of Huntington: Aggregate Formation (GFP); PC12 HttQ103-GFP aggregates, Acumen cytometry, 40 h; Potency, µM (doses to about 46.1 µM), inactives show top-dose activity change, negative = inhibition, hits mostly inhibitors; 220,000 compounds, 1.1% hits; active = well fitted curve in the direction sought with a large enough effect; inconclusive = small, poorly fitted or top-dose-only effect, or another doubt; inactive = no such curve, though single readings can be large; an effect the other way counts as inactive or inconclusive; also: % is scaled to controls: 0 for no effect and ±100 for the full control effect; nearly all actives have a fitted effect of over 60% in size
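Quantitative HTS on tebufenozide-induced (100 nM) PC12 cells stably expressing polyQ103 Huntingtin exon 1–GFP. Reduction of bright GFP aggregates, detected by laser scanning cytometry after lysis, identified actives across the titration.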
HTT cytoprotect = qHTS Multiplex Assay to Identify Dual Action Probes in a Cell Model of Huntington: Cytoprotection (ATP) | PC12 HTT-Q103 induced, cytoprotection, ATP luminescence, 40 h | Potency, µM (series often up to 56.4 µM), for inactives: cytoprotection (ATP increase), usual class: activators | 230,000 compounds, 0.14% hits; active = well fitted curve in the direction sought with a large enough effect; inconclusive = small, poorly fitted or top-dose-only effect, or another doubt; inactive = no such curve, though single readings can be large; an effect the other way counts as inactive or inconclusive; also: % of control where 0% means no effect; nearly all actives have a fitted effect of over 45% in size
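Compounds were screened for protection of PC12 cells against cell death after tebufenozide induction (100 nM final) of mutant Huntingtin exon 1 (Q103) fused to GFP.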
LMNA splice mod = qHTS Assay for Modulators of Lamin A Splicing. Potency, µM (titrated, usually from 46.1 µM), for the others: at the top dose ratio change, negative = inhibition, most hits filed as inhibitors. HeLa LMNA splicing GFP/RFP minigene ratio, 48 h. 200,000 compounds, 0.01% hits; active = well fitted inhibition curve with a large enough effect in the signal ratio, with a control signal flat, not every such curve was filed as active; inconclusive = small, poorly fitted or top-dose-only effect, or effect the other way, or a change in a side signal; the % refers to the signal ratio; also: % is scaled to controls: 0 for no effect and ±100 for the full control effect
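S3 HeLa stable clones carrying a lamin A-EGFP splicing minigene plus DsRed2 were seeded at 600 cells/well in Opti-MEM with 2% FBS, pin-dosed and incubated 48 h at 37°C. Acumen cytometry (488 nm) gave the GFP/RFP total-intensity ratio.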
An asterisk follows results filed as active; ? = inconclusive; . = not tested or not shown; ! = not confirmed by another sample; [ ] = another dose, or the depositor's remark. Unless noted, calls follow the shape of the dose curve; as a rule, active = well fitted inhibition curve with a large enough effect (not every such curve was filed as active); inconclusive = small, poorly fitted or top-dose-only effect, or another doubt; inactive = no such curve, though single readings can be large or run the other way. Potency is read from the fitted curve at half-maximal effect.

SMILES	KDM4E inh	ALDH1A1 block	HPGD inh	HttQ103 aggreg	HTT cytoprotect	LMNA splice mod
COc1ccc(S(=O)(=O)Nc2ccc(N3CCOCC3)cc2)cc1[N+](=O)[O-]	0%	13µM*	.	-22%	-13%	.
Cc1ccc(NS(=O)(=O)c2ccc(C(=O)N3CCN(c4ncccn4)CC3)cc2)cc1	?	-11%	.	2.5µM*	-92%	?
COCCCNC(=O)c1ccc(NC(=O)N2CCCCc3ccccc32)cc1	.	.	.	.	.	2%[46 µM]
Cc1ccc(S(=O)(=O)N(c2ccc(Br)cc2)C2C=CS(=O)(=O)C2)cc1 (centres undefined)	3%	3%	.	33%	-30%	18%[46 µM]
CC1(C)CC(=O)C2=C(C1)NC(SCC(=O)Nc1ccccc1)=C(C#N)C2c1ccco1 (centres undefined)	-7%	13µM*	-8%	-19%	12%	?
Cc1cc(NC(=O)CSc2nc(=O)cc(N)n2-c2ccc(Cl)cc2)no1	3%	-3%	.	-10%	-18%	7%[46 µM]
c1cncc(CNc2ncncc2-c2cccnc2)c1	.	23%	.	.	1%	1%
c1ccc(Cc2nn3c(Cn4nnc5ccccc54)nnc3s2)cc1	-4%	25µM*	20µM*	-15%	-46%	-3%
COc1cc2c(cc1OC)C(c1ccc(-c3ccc(Cl)c(Cl)c3)o1)=NCC2	-15%	-5%	-8%	8.9µM*	8%[10 µM]	?
CCC(c1nnnn1CCc1ccccc1)N1CCN(C(=O)c2ccco2)CC1 (centres undefined)	-2%	?	-11%	31%	-8%[10 µM]	14%
CC(C)c1ccc(C(=O)NC2=NCCS2)cc1	8%	3%	-13%	-13%	-20%[10 µM]	7%
CCN(CC)C(=O)c1cc2sc3ccccc3c2s1	-10%	?	7.9µM*	-14%	-15%	?
Cc1cc2n(n1)SC(Nc1ccc(F)c(Cl)c1)N2 (centres undefined)	-12%	2.8µM*	-28%	-8%	8%[10 µM]	?
O=c1cc(-c2ccccc2)n(S(=O)(=O)c2ccccc2)o1	-14%	25µM*	-18%	-14%	-18%	17%
CCN(C(=O)COC(=O)CNC(=O)c1ccc2ccccc2c1)C1CCS(=O)(=O)C1 (centres undefined)	-13%	-3%	.	6%	0%[10 µM]	6%[46 µM]
O=C(CCc1ccccc1)NNC(=S)NC(=O)c1ccccc1	1%	18µM*	-26%	-15%	-24%	-18%
COc1ccc(/C=N/NC(=O)c2c(C)nc3ccccn23)cc1[N+](=O)[O-]	9%	8%	.	1%[9.22 µM]	-3%[10 µM]	.
C[C@H]1[C@H](C)CC[C@]2(C(=O)O)CC[C@]3(C)C(=CC[C@H]4[C@]3(C)C[C@@H](O)C3[C@](C)(CO)[C@H](O)[C@@H](O)C[C@]34C)[C@H]12 (some centres undefined)	.	-10%[13.5 µM]	-3%	.	.	.
COc1ccc2cc3c(N)nn(C(=O)Cc4ccccc4OC)c3nc2c1	-5%	?	-1%	4.5µM*	23%	13%
CCOC(=O)CSc1nc(C2CC2)cc(-c2ccc(Cl)cc2)c1C#N	?	32µM*	?	-3%	33%[10 µM]	4%
COc1ccc(NS(=O)(=O)c2cc(NC(=O)c3sccc3C)ccc2N2CCOCC2)cc1	-10%	-10%	.	2%[9.22 µM]	-23%[10 µM]	.
O=C(CN1CCN(Cc2ccccc2F)C1=O)NCc1ccco1	-1%	0%	-11%	0.13µM*	10%	11%
COc1ccc(C(=O)CSc2nc3ccccc3n2CC(=O)NC(C)(C)C)cc1	-7%	2.2µM*	-2%	13%	5%	5%
O=C(NCc1ccncc1)C(=O)N/N=C/c1ccccn1	-8%	11%	.	-6%[9.22 µM]	-9%[10 µM]	.
Nc1ncnc2c1c(I)cn2C1OC(CO)C(O)C1O (centres undefined)	0%	8.9µM*!	-8%	.	-62%	?
SMILES	KDM4E inh	ALDH1A1 block	HPGD inh	HttQ103 aggreg	HTT cytoprotect	LMNA splice mod
Cn1[nH]c(CSc2ccc(Cl)cc2)cc1=O	?	1.8µM*	.	9%	-5%[10 µM]	7%[46 µM]
CCCn1c(N2CCN(CC(=O)Nc3ccc4c(c3)OCCO4)CC2)nc2ccccc21	-10%	25µM*	-7%	-2%	-7%[10 µM]	-7%
O=C(CSc1nnc2ncccn12)N1CCCCCC1	-25%	-15%	?	0.56µM*	-14%	-2%
Cc1ccc(OCCCCNC2CCCCC2)c(C)c1	?	?	.	13%	.	.
CCOC(=O)c1ccc(-n2c(N)c(C(=O)OC)c3nc4ccccc4nc32)cc1	.	.	.	.	.	-7%[46 µM]
CCCCN1C(=O)C(NC(C)=O)c2ccccc21 (centres undefined)	6%	0.11µM*	3%	-6%	-1%[10 µM]	-5%
O=C(Nc1ccc(Cl)cc1)N1CCC(CN2CCCCCC2)CC1	.	.	.	.	.	13%[46 µM]
O=C(O)CN(CCN(CC(=O)O)CC(=O)O)CCN(CC(=O)O)CC(=O)O	6.3µM*!	9%	-19%	8%	?	?
CC12CCC(C(=O)NCc3ccccc3Cl)(CC1=O)C2(C)C (centres undefined)	-10%	-4%	.	18%	-29%	-14%[46 µM]
COc1cc(/C=N/NC(=O)c2cccnc2)ccc1OCC(=O)N1CCOCC1	7%	7%	.	?	11%[10 µM]	-10%
ClC/C=C/CCl	.	-5%	-8%	.	-1%	.
Cn1c(N)c(C(=O)COC(=O)c2ccc(Cl)c(S(=O)(=O)N3CCCCC3)c2)c(=O)n(C)c1=O	3%	9%	16µM*	1%	9%[0.074 µM]	-9%
Cc1ccccc1NC(=O)Nc1ccc(C(F)(F)F)cc1	-3%	3%	.	11µM*	-49%	.
COc1ccc([N+](=O)[O-])cc1NC(=S)NC(C)=O	6%	-6%	.	?	24%[10 µM]	11%[46 µM]
O=S(=O)(Nc1ccc2c(c1)OCCO2)c1ccc2oc3ccccc3c2c1	-5%	?	28µM*	11µM*	-1%[0.074 µM]	?
O=C(CN1C2=NCCCN2c2ccccc21)c1cccc(Br)c1	-5%	?	-8%	4µM*	-97%[10 µM]	-5%
CC[C@H](/C=C/[C@@H](C)[C@H]1CC[C@H]2C3CC=C4C[C@@H](O)CC[C@]4(C)C3CC[C@]12C)C(C)C (some centres undefined)	-1%	11%	-3%	.	-15%[1.9 µM]	.
CN(C)c1ccc(C(=O)OCC(=O)Nc2ccc(N3CCOCC3)cc2)cc1	-24%	13µM*	.	10%[9.22 µM]	-9%[10 µM]	.
CN1C(=O)/C(=N/OC(=O)c2ccccc2)c2ccccc21	-6%	?	14µM*	-1%	10%	11%
O=C(CN(Cc1ccccc1)S(=O)(=O)c1ccccc1)N/N=C/c1ccccc1[N+](=O)[O-]	0%	11µM*	-1%	1%	-16%	-13%
CCCCCCCCCCCCCCCC[N+](C)(C)Cc1ccccc1	.	.	.	?	-97%	.
O=c1c(-c2ccco2)[n+]([O-])c2ccccc2n1OCc1ccccn1	-22%	10µM*	-19%	16%	-13%	10%
